Measurements as given in PubChem BioAssay.
Values joined by “and” are separate entries in the source; they are usually repeats but may differ in a detail not shown here. Equal entries are not always repeated. Active and inactive are the calls of the source. Unless noted, the rule behind the calls is not given here.

How the values were obtained:
[1] = compound effects on lung adenocarcinoma cell viability – A549, calcein-AM fluorescence, 48 h, basal, profiling panel (AID 1162); conditions: higher = more signal; note: test concentration not given here
[2] = compound effects on differentiated 3T3-L1 adipocyte viability – cell-based, 3T3-L1 adipocytes, calcein-AM fluorescence, 48 h, basal, profiling panel (AID 1163); conditions: 3T3-L1 adipocytes viability, higher = more signal; note: test concentration not given here
[3] = compound effects on hepatocellular carcinoma cell viability – HepG2, calcein-AM fluorescence, 48 h, basal, profiling panel (AID 1164); conditions: higher = more signal; note: test concentration not given here
[4] = compound effects on multiple myeloma cell viability – MM1S, calcein-AM fluorescence, 48 h, basal, profiling panel (AID 1165); conditions: higher = more signal; note: test concentration not given here
[5] = calcein-AM signal in unstimulated myeloma cells – cell-based, calcein-AM fluorescence, 48 h, PK04 Diversity Set, profiling panel (AID 1166); conditions: RPMI8226 myeloma viability, higher = more signal;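 note: cells grown under basal conditions without added stimulus; test concentration not given here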
[6] = JC-1 mitochondrial signal, unstimulated HepG2 cells – cell-based, JC-1 fluorescence, 24 h, 100 nL compound, profiling panel (AID 1167); conditions: HepG2 mitochondrial potential, higher = more signal; note: test concentration not given here
[7] = JC-1 mitochondrial signal, unstimulated adipocytes – cell-based, JC-1 fluorescence, 3T3-L1 adipocytes, 24 h, 100 nL compound, profiling panel (AID 1168); conditions: JC-1 mitochondrial fluorescence, higher = more signal, called active from +8 up or from −8 down; note: test concentration not given here
[8] = JC-1 mitochondrial signal, unstimulated myeloma cells – cell-based, JC-1 fluorescence, RPMI8226, 24 h, 100 nL compound, profiling panel (AID 1169); conditions: JC-1 mitochondrial potential fluorescence, higher = more signal; note: test concentration not given here
[9] = JC-1 mitochondrial signal, unstimulated MM1S myeloma – cell-based, JC-1 fluorescence, 24 h, 100 nL compound, profiling panel (AID 1170); conditions: MM1S mitochondrial potential, higher = more signal; note: test concentration not given here
[10] = resazurin metabolic signal in A549 cells – cell-based, resazurin fluorescence, 24 h, PK04 Diversity Set, profiling panel (AID 1171); conditions: A549 viability, higher = more signal, called active from +8 up or from −8 down; note: test concentration not given here
[11] = resazurin metabolic signal in HepG2 cells – cell-based, resazurin fluorescence, 24 h, PK04 Diversity Set, profiling panel (AID 1172); conditions: HepG2 viability, higher = more signal; note: test concentration not given here
[12] = budding yeast growth changes without added modifier – OD600, strain BY4716, 24 h, basal condition, primary screen (AID 1173); conditions: S. cerevisiae BY4716 growth, OD600, 24 h; higher = more signal, called active from +8 up or from −8 down
[13] = viability profiling in MM1S myeloma cells – cell-based, resazurin fluorescence, basal, 24 h, PK04 Diversity Set, profiling panel (AID 1174); conditions: higher = more signal, called active from +8 up or from −8 down; note: test concentration not given here
[14] = molecular target: Dihydroorotate dehydrogenase (quinone), mitochondrial (Plasmodium falciparum (isolate 3D7)) (UniProt Q08210); experiment: inhibition of P. falciparum DHODH – biochemical, C-terminal His tag, absorbance 600 nm, primary screen (AID 1175); conditions: PfDHODH enzyme, DCIP absorbance 600 nm; higher = more signal, called active from +8 up or from −8 down;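 note: recombinant parasite enzyme with a five histidine tag at its C terminus; test concentration not given here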
Dihydroorotate dehydrogenase (quinone), mitochondrial (Plasmodium falciparum (isolate 3D7)), sequence (Q08210 whole entry, looked up): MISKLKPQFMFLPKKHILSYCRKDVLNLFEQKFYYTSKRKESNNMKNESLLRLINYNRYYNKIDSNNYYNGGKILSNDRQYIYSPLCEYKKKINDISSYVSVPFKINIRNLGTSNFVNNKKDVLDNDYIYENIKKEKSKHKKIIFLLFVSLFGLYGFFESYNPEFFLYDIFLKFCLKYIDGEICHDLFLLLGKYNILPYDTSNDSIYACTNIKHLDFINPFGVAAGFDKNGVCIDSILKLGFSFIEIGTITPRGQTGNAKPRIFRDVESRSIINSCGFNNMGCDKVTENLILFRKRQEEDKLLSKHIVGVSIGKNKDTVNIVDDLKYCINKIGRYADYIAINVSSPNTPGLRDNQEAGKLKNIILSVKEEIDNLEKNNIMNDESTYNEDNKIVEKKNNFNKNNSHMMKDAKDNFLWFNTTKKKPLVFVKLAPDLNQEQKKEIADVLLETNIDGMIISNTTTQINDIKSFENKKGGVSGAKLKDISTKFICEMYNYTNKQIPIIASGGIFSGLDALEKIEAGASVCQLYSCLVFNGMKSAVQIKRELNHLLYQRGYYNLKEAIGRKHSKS

[15] = inhibition of PAO1 biofilm formation – strain PAO1, LB-PBS medium, absorbance 600 nm, primary screen (AID 1176); note: test concentration not given here; conditions: P. aeruginosa PAO1 growth/biofilm, A600, 12 h; higher = more signal
[16] = growth modulation of vineyard yeast isolate – strain RM11-1a, OD600, basal, 24 h, primary screen (AID 1177);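 note: cultures grown under basal conditions with no added stressor; test concentration not given here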; conditions: S. cerevisiae RM11-1a growth, OD600, 24 h; higher = more signal, called active from +8 up or from −8 down
[17] = growth of efflux-deficient E. coli DRC39 – strain DRC39, OD650, 24 h, E. coli filamentation inducers, primary screen (AID 1178);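 note: growth measured as culture turbidity by optical density at 650 nm; test concentration not given here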; conditions: E. coli DRC39 acrAB, higher = more signal, called active from +8 up or from −8 down
[18] = growth of efflux-deficient E. coli DRC39 – strain DRC39, OD650, 48 h, E. coli filamentation inducers, primary screen (AID 1179);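 note: screen aims at cell division blockers that make cells filament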; conditions: E. coli DRC39 delta-acrAB growth, higher = more signal, called active from +8 up or from −8 down
[19] = viability profiling in RPMI8226 myeloma cells – cell-based, resazurin fluorescence, basal, 24 h, PK04 Diversity Set, profiling panel (AID 1180); conditions: higher = more signal;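 note: RPMI8826 multiple myeloma cell line at 5000 cells per well; test concentration not given here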
[20] = molecular target: E3 ubiquitin-protein ligase XIAP (Homo sapiens) (UniProt P98170); experiment: small molecules binding XIAP protein – biophysical, small-molecule microarray, fluorescence 635 nm, primary screen (AID 1181); conditions: higher = more signal;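 note: score merges 667 nm emission and signal to noise over triplicate slides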
E3 ubiquitin-protein ligase XIAP (Homo sapiens), sequence (P98170 whole entry, looked up): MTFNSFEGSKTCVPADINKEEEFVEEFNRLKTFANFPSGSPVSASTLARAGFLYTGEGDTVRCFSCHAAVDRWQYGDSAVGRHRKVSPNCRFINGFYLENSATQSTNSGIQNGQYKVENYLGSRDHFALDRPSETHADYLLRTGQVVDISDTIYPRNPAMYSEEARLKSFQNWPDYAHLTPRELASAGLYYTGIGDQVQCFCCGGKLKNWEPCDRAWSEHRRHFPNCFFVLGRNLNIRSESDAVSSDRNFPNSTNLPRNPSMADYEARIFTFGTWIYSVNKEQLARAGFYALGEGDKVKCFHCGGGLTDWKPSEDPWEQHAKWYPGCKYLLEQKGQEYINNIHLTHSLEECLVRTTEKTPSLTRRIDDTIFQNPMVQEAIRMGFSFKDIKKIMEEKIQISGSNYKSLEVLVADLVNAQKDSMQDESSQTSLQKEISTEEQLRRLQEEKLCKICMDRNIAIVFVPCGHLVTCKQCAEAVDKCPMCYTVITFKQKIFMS

| SMILES | z-score [1] | z-score [2] | z-score [3] | z-score [4] | z-score [5] | z-score [6] | z-score [7] | z-score [8] | z-score [9] | z-score [10] | z-score [11] | z-score [12] | z-score [13] | composite z-score [14] | z-score [15] | z-score [16] | z-score [17] | z-score [18] | z-score [19] | composite z-score [20] |
| --- | --- | --- | --- | --- | --- | --- | --- | --- | --- | --- | --- | --- | --- | --- | --- | --- | --- | --- | --- | --- |
| COCn1c2ccccc2c2nnc(C(C)=O)nc21 | -0.337 and -0.197 | 0.745 and 0.622 | -0.786 and -0.47 | -0.32 and -0.151 | -2.16 and -1.74 | -2.92 and -0.761 | 0.0492 (inactive) and 0.883 (inactive) | -0.79 and -0.473 | -0.189 and -0.639 | -0.181 (inactive) and -0.856 (inactive) | -0.159 and -0.565 | -1.93 (inactive) and -2 (inactive) | -0.0104 (inactive) and 0.0255 (inactive) | -2.39 (inactive) and -2.01 (inactive) | -0.907 (inactive) and -0.576 (inactive) | 0.204 (inactive) and -0.16 (inactive) | -1.12 (inactive) and -1.17 (inactive) | -1.07 (inactive) and -1.34 (inactive) | -0.261 and -0.35 | -0.0095 and -0.065 |
| COC(=O)C1=C(C)N(Cc2ccccc2)C2=C(C(=O)c3ccccc3)[C@H](c3ccccc3)[C@@](O)(C(=O)OC)C(=O)N2[C@@H]1c1ccccc1 | 0.369 and 0.44 | -0.154 and -0.936 | 0.217 and 1.26 | -0.317 and 0.332 | -1.15 and 0.0491 | 1.33 and 2.03 | -0.393 (inactive) and -1.16 (inactive) | -0.639 and -0.349 | 0.573 and -0.514 | 1.39 (inactive) and -0.344 (inactive) | 0.291 and 0.302 | -1.07 (inactive) and -0.683 (inactive) | -1.34 (inactive) and -0.716 (inactive) | 0.382 (inactive) and -0.214 (inactive) | 0.875 (inactive) and -0.0538 (inactive) | 1.27 (inactive) and 0.504 (inactive) | 1.17 (inactive) and 0.312 (inactive) | 0.592 (inactive) and 0.607 (inactive) | -0.56 and -0.7 | 0.0399 and -0.0118 |
| CCOC(=O)[C@H](Cc1ccccc1)NC(=O)CCC1CC(OC(=O)NCc2cccc3ccccc23)CC2(CCCC(COC(=O)NCCCN3CCCC3=O)O2)O1 (stereo not given in full) | 2.08 | 0.0309 | -0.93 | -0.0157 | -0.178 | 0.397 | 0.17 (inactive) | -0.195 | -0.5 | 0.811 (inactive) | 0.968 | -1.78 (inactive) | 1.07 (inactive) | -1.19 (inactive) | 0.639 (inactive) | -0.697 (inactive) | -0.35 (inactive) | -0.209 (inactive) | 1.75 | -0.336 |
| CC(C)=NOCc1ccc(-c2cn([C@@H]3COC[C@H]3O)nn2)cc1 | 0.0524 | 0.371 | 0.239 | -0.812 | 0.176 | -0.32 | -0.0926 (inactive) | 0.169 | 1.43 | -0.207 (inactive) | -0.203 | 0.313 (inactive) | 0.0429 (inactive) | -0.478 (inactive) | -0.0691 (inactive) | -0.0292 (inactive) | 0.114 (inactive) | -0.0038 (inactive) | 0.106 | 0.0049 |
| COC(=O)C1=C(C)N(Cc2ccccc2)[C@]23O[C@](C(=O)OC)(C(=O)N2[C@@H]1c1ccccc1)[C@H]1C(=O)N(c2ccccc2)C(=O)[C@H]13 | 0.0342 and 1.13 | 0.513 and 1.12 | -0.254 and -0.339 | 0.149 and 0.0697 | -0.483 and 0.292 | 0.369 and 0.573 | 0.658 (inactive) and 0.885 (inactive) | -0.749 and -0.197 | 0.702 and 0.235 | 0.376 (inactive) and -0.0028 (inactive) | 0.652 and 1.12 | -1.07 (inactive) and -1.3 (inactive) | 0.965 (inactive) and -0.165 (inactive) | -0.047 (inactive) and -0.335 (inactive) | -0.2 (inactive) | -0.215 (inactive) and 0.133 (inactive) | -0.308 (inactive) and 0.166 (inactive) | -0.306 (inactive) and 0.155 (inactive) | 0.709 and 0.102 | -0.0346 and -0.316 |
| CN1C(=O)C2CC=C([C@H]3Oc4ccccc4S(=O)(=O)N4CCC[C@@H]34)CC2C1=O (stereo not given in full) | -0.657 and 0.15 | -0.109 and 0.323 | -0.926 and -0.369 | 0.49 and 0.288 | -0.177 and -0.215 | -0.649 and 0.00971 | 0.243 (inactive) and 0.347 (inactive) | 0.439 and 0.341 | 0.123 and -0.0296 | 0.0976 (inactive) and -0.125 (inactive) | -0.448 and 0.0011 | 0.325 (inactive) and 0.478 (inactive) | -0.391 (inactive) and -0.44 (inactive) | 0.341 (inactive) and -0.0294 (inactive) | -0.0582 (inactive) and 0.0481 (inactive) | 0.961 (inactive) and 1.32 (inactive) | 0.563 (inactive) and 0.831 (inactive) | 0.111 (inactive) and 0.0952 (inactive) | -0.801 and -0.0821 | -0.245 and -0.244 |
